The record followed here is article doi:10.1101/2024.03.05.583629.

In this assay the target is pT7_6His-AlfaTag-HOXD13 (human, UniProt P35453 263-343). In words: PADIT-seq. Particulars: dsDNA, one strand shown.
Sequence of pT7_6His-AlfaTag-HOXD13 (P35453 263-343): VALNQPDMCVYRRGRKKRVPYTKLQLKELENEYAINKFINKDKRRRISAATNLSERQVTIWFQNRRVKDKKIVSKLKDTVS
The sequence “CTCGAGGATATCAAGATCTGGCCTCGGCGCGTGGAAGGGAACCTCTAGCTAGCCGACTCACTATAGGGATAATCGCCCTGAGCAAAGACC” returned a binding signal of -0.832 ± 0.125 log2FC.
As to “CTCGAGGATATCAAGATCTGGCCTCGGCCTTTTAGCCGGAACCTCTAGCTAGCCGACTCACTATAGGGATAATCGCCCTGAGCAAAGACC”, the binding signal was -0.235 ± 0.0913 log2FC.
In the case of “CTCGAGGATATCAAGATCTGGCCTCGGCTTTTTAACCGGAACCTCTAGCTAGCCGACTCACTATAGGGATAATCGCCCTGAGCAAAGACC” it was 0.739 ± 0.095 log2FC; in that of “CTCGAGGATATCAAGATCTGGCCTCGGCGTACTAAAAGGAACCTCTAGCTAGCCGACTCACTATAGGGATAATCGCCCTGAGCAAAGACC”, 0.47 ± 0.0814 log2FC; in that of “CTCGAGGATATCAAGATCTGGCCTCGGCGCGGTAGCGGGAACCTCTAGCTAGCCGACTCACTATAGGGATAATCGCCCTGAGCAAAGACC”, -1.07 ± 0.136 log2FC.
“CTCGAGGATATCAAGATCTGGCCTCGGCTTCATAAAAGGAACCTCTAGCTAGCCGACTCACTATAGGGATAATCGCCCTGAGCAAAGACC” showed a binding signal of 2.49 ± 0.0838 log2FC.
Regarding “CTCGAGGATATCAAGATCTGGCCTCGGCGTCGTAAAAGGAACCTCTAGCTAGCCGACTCACTATAGGGATAATCGCCCTGAGCAAAGACC”, the binding signal was determined as 2.57 ± 0.0709 log2FC.
In the case of “CTCGAGGATATCAAGATCTGGCCTCGGCCGCATAAAAGGAACCTCTAGCTAGCCGACTCACTATAGGGATAATCGCCCTGAGCAAAGACC” it was 1.46 ± 0.0793 log2FC; in that of “CTCGAGGATATCAAGATCTGGCCTCGGCGCGTGGAGCGGAACCTCTAGCTAGCCGACTCACTATAGGGATAATCGCCCTGAGCAAAGACC”, -0.893 ± 0.118 log2FC.
Under “CTCGAGGATATCAAGATCTGGCCTCGGCCTTTTATTTGGAACCTCTAGCTAGCCGACTCACTATAGGGATAATCGCCCTGAGCAAAGACC” stands 2.69 ± 0.0648 log2FC.
Under “CTCGAGGATATCAAGATCTGGCCTCGGCCTTTTATATGGAACCTCTAGCTAGCCGACTCACTATAGGGATAATCGCCCTGAGCAAAGACC” stands 2.91 ± 0.0779 log2FC; under “CTCGAGGATATCAAGATCTGGCCTCGGCTTTTTAAGCGGAACCTCTAGCTAGCCGACTCACTATAGGGATAATCGCCCTGAGCAAAGACC”, 0.814 ± 0.0936 log2FC.
Sequence “CTCGAGGATATCAAGATCTGGCCTCGGCCTTTTACACGGAACCTCTAGCTAGCCGACTCACTATAGGGATAATCGCCCTGAGCAAAGACC” yielded a binding signal of 1.93 ± 0.075 log2FC.
As for “CTCGAGGATATCAAGATCTGGCCTCGGCTCGATAAAAGGAACCTCTAGCTAGCCGACTCACTATAGGGATAATCGCCCTGAGCAAAGACC”, the binding signal amounted to 1.03 ± 0.106 log2FC.
In the case of “CTCGAGGATATCAAGATCTGGCCTCGGCCTTTTACGTGGAACCTCTAGCTAGCCGACTCACTATAGGGATAATCGCCCTGAGCAAAGACC” it was 2.16 ± 0.0717 log2FC; in that of “CTCGAGGATATCAAGATCTGGCCTCGGCCTTTTACTTGGAACCTCTAGCTAGCCGACTCACTATAGGGATAATCGCCCTGAGCAAAGACC”, 0.95 ± 0.0821 log2FC; in that of “CTCGAGGATATCAAGATCTGGCCTCGGCCTTTTAGAAGGAACCTCTAGCTAGCCGACTCACTATAGGGATAATCGCCCTGAGCAAAGACC”, 0.357 ± 0.088 log2FC.
In the case of “CTCGAGGATATCAAGATCTGGCCTCGGCTTTTTAATGGGAACCTCTAGCTAGCCGACTCACTATAGGGATAATCGCCCTGAGCAAAGACC” it was 2.57 ± 0.0871 log2FC; in that of “CTCGAGGATATCAAGATCTGGCCTCGGCCGGCTAAAAGGAACCTCTAGCTAGCCGACTCACTATAGGGATAATCGCCCTGAGCAAAGACC”, -0.621 ± 0.107 log2FC; in that of “CTCGAGGATATCAAGATCTGGCCTCGGCGGCGTAAAAGGAACCTCTAGCTAGCCGACTCACTATAGGGATAATCGCCCTGAGCAAAGACC”, 0.246 ± 0.0968 log2FC.
Sequence “CTCGAGGATATCAAGATCTGGCCTCGGCGTTTTATCCGGAACCTCTAGCTAGCCGACTCACTATAGGGATAATCGCCCTGAGCAAAGACC” had a binding signal of 1 ± 0.0994 log2FC.
Under “CTCGAGGATATCAAGATCTGGCCTCGGCCGCTAACGCGGAACCTCTAGCTAGCCGACTCACTATAGGGATAATCGCCCTGAGCAAAGACC” stands -0.899 ± 0.132 log2FC; under “CTCGAGGATATCAAGATCTGGCCTCGGCGTCCTAAAAGGAACCTCTAGCTAGCCGACTCACTATAGGGATAATCGCCCTGAGCAAAGACC”, 0.117 ± 0.0783 log2FC.
Under “CTCGAGGATATCAAGATCTGGCCTCGGCTTTTTATGCGGAACCTCTAGCTAGCCGACTCACTATAGGGATAATCGCCCTGAGCAAAGACC” stands 2.03 ± 0.081 log2FC; under “CTCGAGGATATCAAGATCTGGCCTCGGCTCCCTAAAAGGAACCTCTAGCTAGCCGACTCACTATAGGGATAATCGCCCTGAGCAAAGACC”, -0.0391 ± 0.141 log2FC.
In the case of “CTCGAGGATATCAAGATCTGGCCTCGGCAAACCACGCGGAACCTCTAGCTAGCCGACTCACTATAGGGATAATCGCCCTGAGCAAAGACC” it was -0.989 ± 0.132 log2FC.
Turning to “CTCGAGGATATCAAGATCTGGCCTCGGCAGCTTAAAAGGAACCTCTAGCTAGCCGACTCACTATAGGGATAATCGCCCTGAGCAAAGACC”, the binding signal amounted to 0.129 ± 0.0835 log2FC.
In the case of “CTCGAGGATATCAAGATCTGGCCTCGGCATTTTAAACGGAACCTCTAGCTAGCCGACTCACTATAGGGATAATCGCCCTGAGCAAAGACC” it was 1.29 ± 0.0911 log2FC; in that of “CTCGAGGATATCAAGATCTGGCCTCGGCGTTGTAAAAGGAACCTCTAGCTAGCCGACTCACTATAGGGATAATCGCCCTGAGCAAAGACC”, 2.39 ± 0.0772 log2FC; in that of “CTCGAGGATATCAAGATCTGGCCTCGGCATTTTAGCGGGAACCTCTAGCTAGCCGACTCACTATAGGGATAATCGCCCTGAGCAAAGACC”, 0.146 ± 0.1 log2FC.
“CTCGAGGATATCAAGATCTGGCCTCGGCGTTTTATCGGGAACCTCTAGCTAGCCGACTCACTATAGGGATAATCGCCCTGAGCAAAGACC” showed a binding signal of 1.63 ± 0.0875 log2FC.
For the sequence “CTCGAGGATATCAAGATCTGGCCTCGGCTTTTTACGAGGAACCTCTAGCTAGCCGACTCACTATAGGGATAATCGCCCTGAGCAAAGACC”, the binding signal is 3.37 ± 0.0866 log2FC.
In the case of “CTCGAGGATATCAAGATCTGGCCTCGGCTTTTTAGGGGGAACCTCTAGCTAGCCGACTCACTATAGGGATAATCGCCCTGAGCAAAGACC”, the binding signal is 1.5 ± 0.0951 log2FC.
The sequence “CTCGAGGATATCAAGATCTGGCCTCGGCATGCCACGCGGAACCTCTAGCTAGCCGACTCACTATAGGGATAATCGCCCTGAGCAAAGACC” registered a binding signal of -1.08 ± 0.113 log2FC.
Sequence “CTCGAGGATATCAAGATCTGGCCTCGGCGTTTTACGCGGAACCTCTAGCTAGCCGACTCACTATAGGGATAATCGCCCTGAGCAAAGACC” yielded a binding signal of 2.22 ± 0.0821 log2FC.
In the case of “CTCGAGGATATCAAGATCTGGCCTCGGCTTTTTACCCGGAACCTCTAGCTAGCCGACTCACTATAGGGATAATCGCCCTGAGCAAAGACC” it was -0.11 ± 0.103 log2FC; in that of “CTCGAGGATATCAAGATCTGGCCTCGGCTTGGTAAAAGGAACCTCTAGCTAGCCGACTCACTATAGGGATAATCGCCCTGAGCAAAGACC”, 0.112 ± 0.0883 log2FC; in that of “CTCGAGGATATCAAGATCTGGCCTCGGCTAATTAAAAGGAACCTCTAGCTAGCCGACTCACTATAGGGATAATCGCCCTGAGCAAAGACC”, 2.92 ± 0.0818 log2FC.
